Records with an inconclusive call do not appear. Activity calls are given as the source filed them.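 Rule for the calls, unless noted: active = percent response above 42, roughly 3 SD of non-fluorescent test compounds; inactive = the rest.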
Tests used:
[1] = yeast TOR pathway RPL19A-GFP modulators, primary screen, cell-based, S. cerevisiae, multiplex flow cytometry (AID 1862; in the data active = percent of DMSO control GFP below about 86%;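 note: lower values mimic rapamycin by blocking the RPL19A rise seen in DMSO cells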); conditions: S. cerevisiae RPL19A-GFP strain, flow cytometry fluorescence, 3 h; at 10 µM; stronger effect = lower value
[2] = modulators of MEP2-GFP levels in yeast, primary screen, S. cerevisiae, multiplex flow cytometry (AID 1867;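 active = GFP response, as percent of the DMSO control, above the screen-wide mean plus 3 SD, about 139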;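 note: median GFP channel fluorescence of barcode-gated MEP2-GFP cells measured by flow cytometry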); conditions: S. cerevisiae MEP2-GFP strain, 3 h, at 10 µM, stronger effect = higher value, 100% means same as DMSO wells
[3] = modulators of CIT2-GFP expression in yeast, primary screen, S. cerevisiae, GFP fusion, multiplex flow cytometry (AID 1870;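 active = percent response above a set limit, the screen-wide mean plus 3 SD, cut at about 130% in these data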;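 note: barcoded CIT2-GFP strain pooled with four other GFP strains with rapamycin as positive control; median GFP fluorescence per well over plate mean of DMSO wells so 100% = DMSO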); conditions: 3 h, at 10 µM, stronger effect = higher value
[4] = modulators of LAP4-GFP expression in yeast, primary screen, S. cerevisiae, multiplex flow cytometry (AID 1873;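 active = GFP signal, as percent of the solvent control, above the screen mean plus 3 SD, about 149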); conditions: 3 h, at 10 µM, stronger effect = higher value
[5] = modulators of AGP1-GFP expression in yeast TOR pathway, primary screen, cell-based, multiplex flow cytometry, S. cerevisiae (AID 1887;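 active = GFP signal above the screen-wide mean plus 3 SD, that is over about 124.5% of the solvent control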;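 note: AGP1-GFP fusion strain of S. cerevisiae within a five-strain barcoded multiplex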); conditions: 3 h, at 10 µM, stronger effect = higher value
[6] = inhibitors of CD8+ T cell-vesicle binding, pilot screen, LFA-1/ICAM-1 modulator project, MLPCN validation set, flow cytometry (AID 2523;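 active = response below a set limit, under 55% cells CD8-positive and vesicle-bound, and CD8 cells' 90th-percentile brightness under 279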;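 for vesicle binding response: mean PE anti-B7-1 fluorescence of CD8+ cells relative to row control; 100% = QL9-loaded vesicles with DMSO vehicle in the same plate row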); conditions: 2C mouse CD8+ T cells, at 7 µM, stronger effect = lower value; double positive events: measured here: CD8+/vesicle+ event percentage
[7] = target: Integrin beta-1 (Homo sapiens) + Integrin alpha-4 (Homo sapiens) (UniProt P13612+P05556); assay: inhibition of HUTS-21 binding to VLA-4, pilot screen, VLA-4 allosteric modulator project, U937 cells, HUTS-21 mAb, flow cytometry, validation set (AID 2674;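 active = inhibition above 50%, about 3 SD of the validation set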;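 note: antibody binding induced by the VLA-4 ligand LDV present at three times its Kd; 0% = LDV ligand with antibody and no compound and 100% = antibody without LDV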); conditions: HUTS-21 LIBS mAb binding, at 6.7 µM, stronger effect = higher value, binding induced by LDV ligand
Integrin beta-1 (Homo sapiens) + Integrin alpha-4 (Homo sapiens), sequence (P05556 whole entry, looked up): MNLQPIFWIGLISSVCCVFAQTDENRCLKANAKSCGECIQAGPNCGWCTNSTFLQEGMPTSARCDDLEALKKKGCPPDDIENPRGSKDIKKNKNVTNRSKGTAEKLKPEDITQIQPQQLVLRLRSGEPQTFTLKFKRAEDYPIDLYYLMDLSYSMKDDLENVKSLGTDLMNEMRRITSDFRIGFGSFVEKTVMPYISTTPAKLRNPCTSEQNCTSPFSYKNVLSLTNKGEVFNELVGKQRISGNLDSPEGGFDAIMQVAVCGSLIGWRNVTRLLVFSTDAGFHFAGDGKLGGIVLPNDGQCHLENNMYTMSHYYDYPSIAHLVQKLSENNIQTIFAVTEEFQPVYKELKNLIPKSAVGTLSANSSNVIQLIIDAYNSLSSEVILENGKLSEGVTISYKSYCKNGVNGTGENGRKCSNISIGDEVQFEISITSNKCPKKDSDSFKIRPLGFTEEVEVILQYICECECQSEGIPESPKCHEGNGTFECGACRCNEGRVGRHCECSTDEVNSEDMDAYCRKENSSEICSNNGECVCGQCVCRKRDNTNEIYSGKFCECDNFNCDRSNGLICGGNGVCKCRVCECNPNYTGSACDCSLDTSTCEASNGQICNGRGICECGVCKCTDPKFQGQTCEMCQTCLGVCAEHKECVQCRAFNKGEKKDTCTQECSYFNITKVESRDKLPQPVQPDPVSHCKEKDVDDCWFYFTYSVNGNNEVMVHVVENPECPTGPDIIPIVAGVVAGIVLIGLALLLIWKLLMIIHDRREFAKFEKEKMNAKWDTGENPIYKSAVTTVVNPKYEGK
Integrin beta-1 (Homo sapiens) + Integrin alpha-4 (Homo sapiens), sequence (P13612 whole entry, looked up): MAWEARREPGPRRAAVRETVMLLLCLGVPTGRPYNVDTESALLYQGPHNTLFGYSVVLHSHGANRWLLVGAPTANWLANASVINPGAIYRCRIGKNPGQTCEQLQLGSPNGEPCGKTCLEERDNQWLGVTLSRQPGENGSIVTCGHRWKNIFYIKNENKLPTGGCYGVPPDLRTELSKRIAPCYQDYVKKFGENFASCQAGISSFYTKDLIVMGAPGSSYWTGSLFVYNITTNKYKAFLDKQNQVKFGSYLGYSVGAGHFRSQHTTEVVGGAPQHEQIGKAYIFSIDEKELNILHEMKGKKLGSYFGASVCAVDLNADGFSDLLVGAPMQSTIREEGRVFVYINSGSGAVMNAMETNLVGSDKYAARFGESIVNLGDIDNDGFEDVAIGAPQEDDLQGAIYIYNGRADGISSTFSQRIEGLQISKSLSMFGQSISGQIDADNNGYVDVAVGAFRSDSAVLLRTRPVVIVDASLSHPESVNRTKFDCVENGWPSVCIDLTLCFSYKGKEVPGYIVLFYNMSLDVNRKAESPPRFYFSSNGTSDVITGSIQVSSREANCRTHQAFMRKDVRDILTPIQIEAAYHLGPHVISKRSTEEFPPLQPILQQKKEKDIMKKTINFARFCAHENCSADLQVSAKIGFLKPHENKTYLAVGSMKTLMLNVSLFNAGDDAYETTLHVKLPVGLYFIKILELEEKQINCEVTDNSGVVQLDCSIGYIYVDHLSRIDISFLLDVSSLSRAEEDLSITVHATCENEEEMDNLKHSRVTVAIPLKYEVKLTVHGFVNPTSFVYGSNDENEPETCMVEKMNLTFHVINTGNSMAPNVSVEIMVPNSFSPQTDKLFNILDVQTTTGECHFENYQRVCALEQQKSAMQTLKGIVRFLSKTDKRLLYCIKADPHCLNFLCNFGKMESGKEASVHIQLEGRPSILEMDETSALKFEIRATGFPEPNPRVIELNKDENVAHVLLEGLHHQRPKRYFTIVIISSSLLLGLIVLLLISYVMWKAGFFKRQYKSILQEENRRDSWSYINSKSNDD

[8] = superoxide lowering in aged yeast cells, pilot screen, validation compound set (AID 2706;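 active = superoxide response below 65% of plate, a cut near 3 SD across the whole screen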;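 note: yeast exposed to compound for one week at 30 degrees C before staining; 100% = mean of all compound wells on the same plate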); conditions: S. cerevisiae aging, superoxide DHE fluorescence; at 10 µM; stronger effect = lower value
[9] = target: Beta-adrenergic receptor kinase 1 (Homo sapiens) (UniProt P25098); assay: GRK2 binders displacing RNA aptamer, biochemical, validation, human GRK2, bead flow cytometry (AID 488806;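 active = aptamer binding inhibition above 30%, about 3 SD of noise from non-fluorescent compounds; inactive = inhibition at or below 30%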); conditions: bead-bound GRK2, FAM-aptamer displacement, at 10 µM, stronger effect = higher value
Beta-adrenergic receptor kinase 1 (Homo sapiens), sequence (P25098 whole entry, looked up): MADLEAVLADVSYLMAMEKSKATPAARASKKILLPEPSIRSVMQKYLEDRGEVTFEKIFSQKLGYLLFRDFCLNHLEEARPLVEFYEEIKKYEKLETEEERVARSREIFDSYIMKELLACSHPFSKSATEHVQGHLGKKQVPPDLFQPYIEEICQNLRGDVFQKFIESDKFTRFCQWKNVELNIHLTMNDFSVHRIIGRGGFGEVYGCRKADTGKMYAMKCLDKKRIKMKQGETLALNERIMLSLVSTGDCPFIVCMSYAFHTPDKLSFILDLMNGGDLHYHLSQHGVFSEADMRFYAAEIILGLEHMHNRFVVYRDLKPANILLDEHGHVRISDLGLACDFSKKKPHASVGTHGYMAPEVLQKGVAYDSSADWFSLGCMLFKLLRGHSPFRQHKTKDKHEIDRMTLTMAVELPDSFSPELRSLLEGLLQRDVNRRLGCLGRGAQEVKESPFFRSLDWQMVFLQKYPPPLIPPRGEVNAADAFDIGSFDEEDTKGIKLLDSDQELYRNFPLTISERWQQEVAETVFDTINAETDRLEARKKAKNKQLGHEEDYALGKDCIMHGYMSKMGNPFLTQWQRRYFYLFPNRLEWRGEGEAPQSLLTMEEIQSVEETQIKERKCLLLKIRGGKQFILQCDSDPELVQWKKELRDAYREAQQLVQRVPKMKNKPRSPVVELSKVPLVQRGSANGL

[10] = target: Beta-2 adrenergic receptor (Homo sapiens) (UniProt P07550); assay: beta2AR agonists driving receptor internalization, pilot screen, cell-based, FAP fluorogen, flow cytometry, validation set (AID 504459); conditions: Am2.2-beta2AR cells, FAP surface receptor flow cytometry; at 10 µM; stronger effect = higher value;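 note: agonist-driven loss of surface beta2AR via internalization measured by FAP dye flow cytometry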
Beta-2 adrenergic receptor (Homo sapiens), sequence (P07550 whole entry, looked up): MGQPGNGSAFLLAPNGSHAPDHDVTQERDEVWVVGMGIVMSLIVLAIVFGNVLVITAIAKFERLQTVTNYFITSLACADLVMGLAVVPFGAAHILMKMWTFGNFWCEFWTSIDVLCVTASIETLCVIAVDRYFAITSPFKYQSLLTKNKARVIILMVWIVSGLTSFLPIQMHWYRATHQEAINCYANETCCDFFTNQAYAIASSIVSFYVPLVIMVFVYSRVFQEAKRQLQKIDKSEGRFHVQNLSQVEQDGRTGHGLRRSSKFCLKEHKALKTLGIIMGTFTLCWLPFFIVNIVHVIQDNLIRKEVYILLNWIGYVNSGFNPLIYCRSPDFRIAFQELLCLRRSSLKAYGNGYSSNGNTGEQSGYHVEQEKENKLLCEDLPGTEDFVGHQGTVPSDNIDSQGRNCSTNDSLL

[11] = target: AP-2 complex subunit beta (Homo sapiens) (UniProt P63010); assay: inhibitors of arrestin peptide binding to AP2, pilot screen, biochemical, validation set, GST-AP2 beads, flow cytometry (AID 504541;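 active = inhibition above 54%, about 3 SD of non-fluorescent compounds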;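 note: AP2 carries R879A mutation and is captured from E. coli lysate; bead-bound FITC arrestin peptide fluorescence measuring arrestin peptide binding to AP2; 0% = DMSO wells and 100% = excess unlabeled arrestin peptide control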); conditions: FITC arrestin peptide, at 10 µM, stronger effect = higher value, AP2 beta2 appendage fragment, R879A mutant
AP-2 complex subunit beta (Homo sapiens), sequence (P63010 whole entry, looked up, the tested form may be a part, one chain of several): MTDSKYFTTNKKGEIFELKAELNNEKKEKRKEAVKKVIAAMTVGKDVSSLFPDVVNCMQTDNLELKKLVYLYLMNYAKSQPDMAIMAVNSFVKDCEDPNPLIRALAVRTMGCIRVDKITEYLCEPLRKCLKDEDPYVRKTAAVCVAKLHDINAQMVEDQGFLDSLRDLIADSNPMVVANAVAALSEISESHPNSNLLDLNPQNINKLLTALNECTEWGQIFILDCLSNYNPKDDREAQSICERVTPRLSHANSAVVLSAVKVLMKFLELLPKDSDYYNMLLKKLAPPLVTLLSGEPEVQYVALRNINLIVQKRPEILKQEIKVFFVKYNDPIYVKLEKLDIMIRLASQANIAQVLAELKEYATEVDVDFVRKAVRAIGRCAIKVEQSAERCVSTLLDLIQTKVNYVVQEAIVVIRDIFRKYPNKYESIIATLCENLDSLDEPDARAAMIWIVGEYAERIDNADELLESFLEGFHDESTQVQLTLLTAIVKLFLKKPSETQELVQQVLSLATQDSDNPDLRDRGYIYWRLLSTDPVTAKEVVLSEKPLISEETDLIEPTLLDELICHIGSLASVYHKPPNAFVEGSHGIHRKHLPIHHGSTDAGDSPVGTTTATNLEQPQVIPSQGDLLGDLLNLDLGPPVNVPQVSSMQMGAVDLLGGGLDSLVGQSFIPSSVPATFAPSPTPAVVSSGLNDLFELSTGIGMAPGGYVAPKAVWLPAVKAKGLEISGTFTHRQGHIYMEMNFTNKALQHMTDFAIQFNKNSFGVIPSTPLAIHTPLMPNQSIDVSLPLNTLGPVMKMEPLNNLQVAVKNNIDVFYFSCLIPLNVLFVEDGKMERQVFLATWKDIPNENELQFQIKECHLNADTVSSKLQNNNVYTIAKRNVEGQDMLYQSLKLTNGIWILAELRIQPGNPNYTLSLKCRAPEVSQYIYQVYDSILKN

[12] = yeast V-ATPase proton transport modulators, S. cerevisiae, pHLuorin, HTS validation (AID 504600; in the data active = response above about 15%;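 note: plate controls were DMSO for no effect and reference compound for full effect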); conditions: S. cerevisiae pHLuorin cytosolic pH, at 10 µM, stronger effect = higher value
[13] = system: anti-desmoglein-3 scFv antibody binding to human DSG3; assay: inhibitors of anti-DSG3 scFv binding to DSG3, pilot screen, biochemical, validation compound set, bead-based, flow cytometry (AID 588368;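 active = binding below the plate cutoff, the plate median minus 3 SD, with a reading above zero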;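 note: signal is the median channel fluorescence of bead-bound GFP antibody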); conditions: Protein G beads, DSG3-Fc, scFv-GFP binding, at 10 µM, stronger effect = lower value
[14] = inhibitors of fungal efflux pumps CDR1, CDR2, MDR1, pilot screen, validation compound set, multiplex, phenotypic (AID 588506;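 active = efflux inhibition above 0.42, the validation set average plus 4 SD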;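 note: Nile Red retained in cells so higher fluorescence means more efflux inhibition; 0 = negative control wells and 1 = enniatin B 25 µM full block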); conditions: S. cerevisiae pump-expressing triplex, Nile Red efflux flow cytometry; at 10 µM; stronger effect = higher value; the pumps come from Candida albicans
[15] = target: ATP-binding cassette sub-family B member 6 (Homo sapiens) (UniProt Q9NP58); assay: ABCB6 transporter inhibitors, pilot screen, K562-ABCB6 cells, flow cytometry, validation set (AID 588550;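 active = inhibition above the screen-wide mean plus 3 SD, about 51%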;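 note: 0% = DMSO wells and 100% = benzethonium chloride 70 µM positive control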); conditions: K562-ABCB6 porphyrin accumulation, 1 h, at 10 µM, stronger effect = higher value
ATP-binding cassette sub-family B member 6 (Homo sapiens), sequence (Q9NP58 whole entry, looked up): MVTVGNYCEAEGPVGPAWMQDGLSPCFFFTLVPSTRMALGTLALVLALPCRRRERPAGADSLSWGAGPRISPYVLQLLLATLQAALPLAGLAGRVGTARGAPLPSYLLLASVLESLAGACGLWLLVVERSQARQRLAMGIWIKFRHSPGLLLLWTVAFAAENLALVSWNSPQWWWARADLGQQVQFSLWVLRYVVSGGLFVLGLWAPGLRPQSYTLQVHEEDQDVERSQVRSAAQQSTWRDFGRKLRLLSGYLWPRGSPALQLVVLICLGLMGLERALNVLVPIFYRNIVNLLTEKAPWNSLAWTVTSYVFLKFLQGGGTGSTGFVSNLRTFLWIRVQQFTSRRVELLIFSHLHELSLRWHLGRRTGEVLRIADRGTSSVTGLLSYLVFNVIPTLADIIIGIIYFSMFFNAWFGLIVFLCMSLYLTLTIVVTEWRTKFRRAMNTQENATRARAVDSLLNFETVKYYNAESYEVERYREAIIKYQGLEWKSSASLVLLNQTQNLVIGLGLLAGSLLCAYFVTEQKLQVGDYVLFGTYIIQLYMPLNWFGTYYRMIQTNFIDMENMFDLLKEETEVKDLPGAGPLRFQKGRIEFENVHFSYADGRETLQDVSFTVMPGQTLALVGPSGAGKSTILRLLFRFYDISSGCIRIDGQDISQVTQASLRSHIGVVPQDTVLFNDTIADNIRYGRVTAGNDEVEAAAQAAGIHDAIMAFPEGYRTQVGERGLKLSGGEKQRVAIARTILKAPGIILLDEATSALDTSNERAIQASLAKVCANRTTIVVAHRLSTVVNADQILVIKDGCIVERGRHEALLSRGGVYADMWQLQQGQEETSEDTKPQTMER

[16] = promoters of myeloid differentiation in arrested cells, primary screen, cell-based, GFP/MAC1 double positive, flow cytometry, validation set (AID 588685;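 active = differentiation response of at least 50%, scaled between solvent and reference control, from cells with both markers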;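 note: compound exposure lasts four days before antibody staining and flow analysis; 0% = DMSO wells and 100% = 5 µM fulvestrant positive control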); conditions: ER-HoxA9 marrow cells, stronger effect = higher value, normalized: vehicle 0, fulvestrant 100

CCN(CC)CCNC(=O)c1cc(Cl)c(N)cc1OC
percent of DMSO control GFP [1]: 105% (inactive) | GFP response vs DMSO [2]: 107% (inactive) | percent response of DMSO control [3]: 89.6% (inactive) | GFP response vs DMSO [4]: 92% (inactive) | GFP response, % of DMSO [5]: 99.7% (inactive) | double positive events [6]: 63.2% | vesicle binding response [6]: 204% (inactive) | inhibition [7]: -28.5% (inactive) | superoxide response (% of plate) [8]: 104% (inactive) | aptamer binding inhibition [9]: 5% (inactive) | response [10]: 2.1% (inactive) | inhibition [11]: 23.4% (inactive) | response [12]: -4.6% (inactive) | binding (% of control) [13]: 100% (inactive) | efflux inhibition (fraction of control) [14]: -0.1 (inactive) | inhibition [15]: -10% (inactive) | differentiation response [16]: 7.09% (inactive)

CN(C)CCOC(=O)C(c1ccccc1)C1(O)CCCC1 (stereo not given)
percent of DMSO control GFP [1]: 92% (inactive) | GFP response vs DMSO [2]: 137% (inactive) | percent response of DMSO control [3]: 97.9% (inactive) | GFP response vs DMSO [4]: 75.9% (inactive) | GFP response, % of DMSO [5]: 84.3% (inactive) | double positive events [6]: 65.7% | vesicle binding response [6]: 249% (inactive) | inhibition [7]: 13.2% (inactive) | superoxide response (% of plate) [8]: 96.1% (inactive) | aptamer binding inhibition [9]: 3% (inactive) | response [10]: 2.3% (inactive) | inhibition [11]: 1.31% (inactive) | response [12]: 0.51% (inactive) | binding (% of control) [13]: 103% (inactive) | efflux inhibition (fraction of control) [14]: 0.05 (inactive) | inhibition [15]: 14% (inactive) | differentiation response [16]: -6.55% (inactive)

COc1ccc(C(=O)CCN2CCc3cc(OC)c(OC)cc3C2)cc1
percent of DMSO control GFP [1]: 104% (inactive) | GFP response vs DMSO [2]: 116% (inactive) | percent response of DMSO control [3]: 107% (inactive) | GFP response vs DMSO [4]: 70.3% (inactive) | GFP response, % of DMSO [5]: 99.7% (inactive) | double positive events [6]: 59% | vesicle binding response [6]: 115% (inactive) | inhibition [7]: 1.12% (inactive) | superoxide response (% of plate) [8]: 111% (inactive) | aptamer binding inhibition [9]: 2% (inactive) | response [10]: 2.49% (inactive) | inhibition [11]: -1.91% (inactive) | response [12]: -2.28% (inactive) | binding (% of control) [13]: 96.7% (inactive) | efflux inhibition (fraction of control) [14]: 0.42 (inactive) | inhibition [15]: 13% (inactive) | differentiation response [16]: 4.97% (inactive)

Cc1ccc(N2CCN(C(=S)c3ccc(-c4cccc([N+](=O)[O-])c4)o3)CC2)cc1
percent of DMSO control GFP [1]: 98.1% (inactive) | GFP response vs DMSO [2]: 103% (inactive) | percent response of DMSO control [3]: 109% (inactive) | GFP response vs DMSO [4]: 126% (inactive) | GFP response, % of DMSO [5]: 124% (inactive) | double positive events [6]: 61.7% | vesicle binding response [6]: 217% (inactive) | inhibition [7]: -4.52% (inactive) | superoxide response (% of plate) [8]: 89.3% (inactive) | aptamer binding inhibition [9]: 3% (inactive) | response [10]: -41.3% (inactive) | inhibition [11]: 1.79% (inactive) | response [12]: -4.54% (inactive) | binding (% of control) [13]: 102% (inactive) | efflux inhibition (fraction of control) [14]: -0.13 (inactive) | inhibition [15]: 3% (inactive) | differentiation response [16]: -9.91% (inactive)

CC1(C)Cc2nc3sc4c(=O)n(CC(N)=O)cnc4c3cc2CO1
percent of DMSO control GFP [1]: 90.9% (inactive) | GFP response vs DMSO [2]: 134% (inactive) | percent response of DMSO control [3]: 115% (inactive) | GFP response vs DMSO [4]: 73.2% (inactive) | GFP response, % of DMSO [5]: 82.2% (inactive) | double positive events [6]: 67.5% | vesicle binding response [6]: 159% (inactive) | inhibition [7]: 3.55% (inactive) | superoxide response (% of plate) [8]: 102% (inactive) | aptamer binding inhibition [9]: 10% (inactive) | response [10]: -4.57% (inactive) | inhibition [11]: 12.8% (inactive) | response [12]: -2.49% (inactive) | binding (% of control) [13]: 97% (inactive) | efflux inhibition (fraction of control) [14]: 0.41 (inactive) | inhibition [15]: 14% (inactive) | differentiation response [16]: -9.01% (inactive)

CN1CCc2c(n(CC(O)CN(CCO)CCO)c3ccccc23)C1=O (stereo not given)
percent of DMSO control GFP [1]: 92.6% (inactive) | GFP response vs DMSO [2]: 143% (active) | percent response of DMSO control [3]: 97.9% (inactive) | GFP response vs DMSO [4]: 82% (inactive) | GFP response, % of DMSO [5]: 99.6% (inactive) | double positive events [6]: 52.3% | vesicle binding response [6]: 195% (inactive) | inhibition [7]: -9.06% (inactive) | superoxide response (% of plate) [8]: 100% (inactive) | aptamer binding inhibition [9]: 0% (inactive) | response [10]: -17.4% (inactive) | inhibition [11]: 13.6% (inactive) | response [12]: -1.82% (inactive) | binding (% of control) [13]: 104% (inactive) | efflux inhibition (fraction of control) [14]: 0.09 (inactive) | inhibition [15]: 8% (inactive) | differentiation response [16]: -9.83% (inactive)

COC(=O)C1=C(C)N(C)C(=S)NC1c1ccc(Cl)cc1 (stereo not given)
percent of DMSO control GFP [1]: 99.8% (inactive) | GFP response vs DMSO [2]: 95.6% (inactive) | percent response of DMSO control [3]: 98.6% (inactive) | GFP response vs DMSO [4]: 98% (inactive) | GFP response, % of DMSO [5]: 88.8% (inactive) | double positive events [6]: 63% | vesicle binding response [6]: 138% (inactive) | inhibition [7]: -2.43% (inactive) | superoxide response (% of plate) [8]: 99.9% (inactive) | aptamer binding inhibition [9]: 3% (inactive) | response [10]: -27.7% (inactive) | inhibition [11]: 0.15% (inactive) | response [12]: 0.83% (inactive) | binding (% of control) [13]: 97.9% (inactive) | efflux inhibition (fraction of control) [14]: -0.04 (inactive) | inhibition [15]: 7% (inactive) | differentiation response [16]: -10.4% (inactive)

Cc1cc(=O)oc2cc(OC(C)C(=O)NCC3CCCO3)ccc12 (stereo not given)
percent of DMSO control GFP [1]: 101% (inactive) | GFP response vs DMSO [2]: 99.6% (inactive) | percent response of DMSO control [3]: 104% (inactive) | GFP response vs DMSO [4]: 106% (inactive) | GFP response, % of DMSO [5]: 102% (inactive) | double positive events [6]: 68.8% | vesicle binding response [6]: 554% (inactive) | inhibition [7]: -14.1% (inactive) | superoxide response (% of plate) [8]: 91.7% (inactive) | aptamer binding inhibition [9]: 3% (inactive) | response [10]: -0.14% (inactive) | inhibition [11]: -3.92% (inactive) | response [12]: 0.04% (inactive) | binding (% of control) [13]: 96.8% (inactive) | efflux inhibition (fraction of control) [14]: -0.28 (inactive) | inhibition [15]: 5% (inactive) | differentiation response [16]: -7.2% (inactive)

C[C@@H]1C[C@H](Nc2ccccc2)c2ccccc2N1C(=O)c1cccnc1
percent of DMSO control GFP [1]: 103% (inactive) | GFP response vs DMSO [2]: 103% (inactive) | percent response of DMSO control [3]: 103% (inactive) | GFP response vs DMSO [4]: 98.2% (inactive) | GFP response, % of DMSO [5]: 101% (inactive) | double positive events [6]: 59.5% | vesicle binding response [6]: 188% (inactive) | inhibition [7]: 3.67% (inactive) | superoxide response (% of plate) [8]: 95.6% (inactive) | aptamer binding inhibition [9]: 4% (inactive) | response [10]: 2.27% (inactive) | inhibition [11]: 19.6% (inactive) | response [12]: -5.05% (inactive) | binding (% of control) [13]: 102% (inactive) | efflux inhibition (fraction of control) [14]: 0.05 (inactive) | inhibition [15]: 0% (inactive) | differentiation response [16]: 29.6% (inactive)

CC1(C)CC(CC(=O)O)(c2ccc(Cl)cc2)CCO1 (stereo not given)
percent of DMSO control GFP [1]: 86% (inactive) | GFP response vs DMSO [2]: 126% (inactive) | percent response of DMSO control [3]: 96.6% (inactive) | GFP response vs DMSO [4]: 85.3% (inactive) | GFP response, % of DMSO [5]: 92.8% (inactive) | double positive events [6]: 61.2% | vesicle binding response [6]: 136% (inactive) | inhibition [7]: -0.33% (inactive) | superoxide response (% of plate) [8]: 94.5% (inactive) | aptamer binding inhibition [9]: 3% (inactive) | response [10]: -2.75% (inactive) | inhibition [11]: -8.86% (inactive) | response [12]: 0.57% (inactive) | binding (% of control) [13]: 107% (inactive) | efflux inhibition (fraction of control) [14]: -0.17 (inactive) | inhibition [15]: 9% (inactive) | differentiation response [16]: -3.28% (inactive)

Reference: PubChem BioAssay
